Measurements: the supplement of paper PMC8728848
This is one part of a sample in which the strongest signals are shown more often than they occur.

Experiments:
Experiment in all cases: glycan array binding signal (z-score within array); higher = stronger binding
Conditions in all cases: glycan notation: IUPAC condensed, linker removed; mutation: N130D
[1] = biological target: Fuc(a1-2)Gal(b1-3)[Fuc(a1-4)]GlcNAc
Outline: (§1)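 Arrays were curated from the Consortium for Functional Glycomics database, 3228 in total, and kept only where the protein sequence was available. Binding is expressed as a within-array Z-score. This score was averaged across arrays of the same protein sequence at different concentrations or buffers and across linkers, and negative values can be read as non-binding.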

[2] = biological target: Fuc(a1-2)Gal(b1-4)GlcNAc(b1-2)Man(a1-3)[Fuc(a1-2)Gal(b1-4)GlcNAc(b1-2)Man(a1-6)]Man(b1-4)GlcNAc(b1-4)[Fuc(a1-6)]GlcNAc
Outline: as §1

[3] = biological target: Fuc(a1-2)Gal(b1-4)GlcNAc(b1-3)Gal(b1-4)GlcNAc(b1-3)Gal(b1-4)GlcNAc
Outline: as §1

[4] = biological target: Fuc(a1-2)[Gal(a1-3)]Gal(b1-3)GlcNAc(b1-3)GalNAc
Outline: as §1

[5] = biological target: Fuc(a1-2)[Gal(a1-3)]Gal(b1-4)GlcNAc(b1-3)GalNAc
Outline: as §1

[6] = biological target: Fuc(a1-2)[Gal(a1-3)]Gal(b1-4)[Fuc(a1-3)]GlcNAc(b1-3)GalNAc
Outline: as §1

[7] = biological target: Fuc(a1-2)[GalNAc(a1-3)]Gal(b1-4)GlcNAc(b1-6)GalNAc
Outline: as §1

[8] = biological target: Fuc(a1-3)[Gal(b1-4)]GlcNAc6S
Outline: as §1

Fuc(b1-3)GlcNAc = biological target: Fuc(b1-3)GlcNAc
Outline: as §1

[9] = biological target: Gal(a1-4)Gal(b1-4)GlcNAc(b1-3)Gal(b1-4)Glc
Outline: as §1

[10] = biological target: Gal(b1-3)[Fuc(a1-4)]GlcNAc(b1-3)Gal(b1-4)[Fuc(a1-3)]GlcNAc
Outline: as §1

[11] = biological target: Gal(b1-3)[Fuc(a1-4)]GlcNAc(b1-6)GalNAc
Outline: as §1

Gal(b1-4)GlcNAc(b1-2)Man = biological target: Gal(b1-4)GlcNAc(b1-2)Man
Outline: as §1

[12] = biological target: Gal(b1-4)GlcNAc(b1-2)Man(a1-6)[GlcNAc(b1-2)Man(a1-3)]Man(b1-4)GlcNAc(b1-4)GlcNAc
Outline: as §1

[13] = biological target: Gal(b1-4)GlcNAc(b1-3)Gal(b1-4)GlcNAc(b1-3)Gal(b1-4)GlcNAc(b1-2)Man(a1-3)[Gal(b1-4)GlcNAc(b1-3)Gal(b1-4)GlcNAc(b1-3)Gal(b1-4)GlcNAc(b1-2)Man(a1-6)]Man(b1-4)GlcNAc(b1-4)GlcNAc
Outline: as §1

[14] = biological target: Gal(b1-4)GlcNAc(b1-3)Gal(b1-4)GlcNAc(b1-3)Gal(b1-4)GlcNAc(b1-3)Gal(b1-4)GlcNAc(b1-3)Gal(b1-4)GlcNAc(b1-2)[Gal(b1-4)GlcNAc(b1-3)Gal(b1-4)GlcNAc(b1-3)Gal(b1-4)GlcNAc(b1-3)Gal(b1-4)GlcNAc(b1-3)Gal(b1-4)GlcNAc(b1-6)]Man(a1-6)[Gal(b1-4)GlcNAc(b1-3)Gal(b1-4)GlcNAc(b1-3)Gal(b1-4)GlcNAc(b1-3)Gal(b1-4)GlcNAc(b1-3)Gal(b1-4)GlcNAc(b1-2)Man(a1-3)]Man(b1-4)GlcNAc(b1-4)[Fuc(a1-6)]GlcNAc
Outline: as §1

[15] = biological target: Gal(b1-4)GlcNAc(b1-3)Gal(b1-4)GlcNAc(b1-3)[Gal(b1-4)GlcNAc(b1-3)Gal(b1-4)GlcNAc(b1-6)]GalNAc
Outline: as §1

[16] = biological target: Gal3S(b1-4)[Fuc(a1-3)]GlcNAc
Outline: as §1

Gal6S(b1-3)GlcNAc6S = biological target: Gal6S(b1-3)GlcNAc6S
Outline: as §1

[17] = biological target: GalNAc(a1-3)GalNAc(b1-3)Gal(a1-4)Gal(b1-4)GlcNAc
Outline: as §1

GalNAc(b1-3)GlcNAc = biological target: GalNAc(b1-3)GlcNAc
Outline: as §1

GalNAc3S(b1-4)GlcNAc3S = biological target: GalNAc3S(b1-4)GlcNAc3S
Outline: as §1

[18] = biological target: GlcNAc(a1-4)Gal(b1-4)GlcNAc(b1-3)Gal(b1-4)GlcNAc
Outline: as §1

[19] = biological target: GlcNAc(b1-3)[GlcNAc(b1-4)][GlcNAc(b1-6)]GlcNAc
Outline: as §1

[20] = biological target: Man(a1-2)Man(a1-2)Man(a1-3)Man
Outline: as §1

[21] = biological target: Man(a1-2)Man(a1-6)[Man(a1-3)]Man(a1-6)[Man(a1-2)Man(a1-2)Man(a1-3)]Man
Outline: as §1

[22] = biological target: Neu5Ac(a2-3)Gal(b1-3)GlcNAc(b1-6)GalNAc
Outline: as §1

Neu5Ac(a2-3)Gal(b1-4)Glc = biological target: Neu5Ac(a2-3)Gal(b1-4)Glc
Outline: as §1

[23] = biological target: Neu5Ac(a2-3)Gal(b1-4)GlcNAc(b1-2)Man
Outline: as §1

[24] = biological target: Neu5Ac(a2-3)Gal(b1-4)GlcNAc(b1-2)[Neu5Ac(a2-3)Gal(b1-4)GlcNAc(b1-6)]Man(a1-6)[Neu5Ac(a2-3)Gal(b1-4)GlcNAc(b1-2)Man(a1-3)][GlcNAc(b1-4)]Man(b1-4)GlcNAc(b1-4)GlcNAc
Outline: as §1

[25] = biological target: Neu5Ac(a2-3)Gal(b1-4)GlcNAc(b1-3)Gal(b1-3)GlcNAc
Outline: as §1

[26] = biological target: Neu5Ac(a2-3)Gal(b1-4)GlcNAc(b1-6)GalNAc
Outline: as §1

[27] = biological target: Neu5Ac(a2-3)Gal(b1-4)[Fuc(a1-3)]GlcNAc(b1-3)GalNAc
Outline: as §1

[28] = biological target: Neu5Ac(a2-6)Gal(b1-4)GlcNAc(b1-2)Man(a1-3)[GlcNAc(b1-4)][Neu5Ac(a2-6)Gal(b1-4)GlcNAc(b1-2)Man(a1-6)]Man(b1-4)GlcNAc(b1-4)GlcNAc
Outline: as §1

[29] = biological target: Neu5Ac(a2-6)Gal(b1-4)GlcNAc(b1-2)Man(a1-6)Man(b1-4)GlcNAc(b1-4)GlcNAc
Outline: as §1

[30] = biological target: Neu5Ac(a2-6)Gal(b1-4)GlcNAc(b1-3)Gal(b1-4)GlcNAc(b1-2)Man(a1-3)[Neu5Ac(a2-6)Gal(b1-4)GlcNAc(b1-3)Gal(b1-4)GlcNAc(b1-2)Man(a1-6)]GalNAc
Outline: as §1

[31] = biological target: Neu5Ac(a2-6)Gal(b1-4)GlcNAc(b1-6)GalNAc
Outline: as §1

[32] = biological target: Neu5Ac(a2-6)Gal(b1-4)GlcNAc(b1-6)[Gal(b1-3)]GalNAc
Outline: as §1

[33] = biological target: Neu5Ac(a2-8)Neu5Ac(a2-3)Gal(b1-4)Glc
Outline: as §1

[34] = biological target: Neu5Ac9Ac(a2-3)Gal(b1-4)GlcNAc
Outline: as §1

B1: Pwp5 DD (Candida glabrata) (protein)
chain: MGSSHHHHHHSSGLVPRGSHMASANPVPLTNVCYFPEEYPRQAGFRAITAGLASTILQGSVDELLNYSGLSSLTTQQTTTTTPNFQLPTLPLPTNVYGLTVVPLYLLVQLQGYFVPPVSGQYTFSLENTDDAAIIFFGNPSAFPCGDLSAWPQASADDITVTDGTFPSRTLFLKAGVAYPMRISYYNSLGSGNLAVSFTDPGGTKRTNWNGYIWRYNSCSTCTYT
[1]
  glycan array binding signal (z-score): 0.621
[2]
  glycan array binding signal (z-score): 2.89
[3]
  glycan array binding signal (z-score): -1.56
[4]
  glycan array binding signal (z-score): -0.233
[5]
  glycan array binding signal (z-score): 0.126
[6]
  glycan array binding signal (z-score): -0.895
[7]
  glycan array binding signal (z-score): -0.759
[8]
  glycan array binding signal (z-score): -0.328
Fuc(b1-3)GlcNAc
  glycan array binding signal (z-score): -0.571
[9]
  glycan array binding signal (z-score): 0.021
[10]
  glycan array binding signal (z-score): -0.574
[11]
  glycan array binding signal (z-score): 4.76
Gal(b1-4)GlcNAc(b1-2)Man
  glycan array binding signal (z-score): -0.513
[12]
  glycan array binding signal (z-score): 3.33
[13]
  glycan array binding signal (z-score): 3.2
[14]
  glycan array binding signal (z-score): 3.61
[15]
  glycan array binding signal (z-score): -0.447
[16]
  glycan array binding signal (z-score): -0.734
Gal6S(b1-3)GlcNAc6S
  glycan array binding signal (z-score): 2.71
[17]
  glycan array binding signal (z-score): 1.09
GalNAc(b1-3)GlcNAc
  glycan array binding signal (z-score): -0.687
GalNAc3S(b1-4)GlcNAc3S
  glycan array binding signal (z-score): 3.21
[18]
  glycan array binding signal (z-score): 0.377
[19]
  glycan array binding signal (z-score): -0.559
[20]
  glycan array binding signal (z-score): -0.413
[21]
  glycan array binding signal (z-score): -0.259
[22]
  glycan array binding signal (z-score): 0.895
Neu5Ac(a2-3)Gal(b1-4)Glc
  glycan array binding signal (z-score): -0.436
[23]
  glycan array binding signal (z-score): 2.67
[24]
  glycan array binding signal (z-score): 11.6
[25]
  glycan array binding signal (z-score): -0.723
[26]
  glycan array binding signal (z-score): 0.366
[27]
  glycan array binding signal (z-score): 3.63
[28]
  glycan array binding signal (z-score): 3.92
[29]
  glycan array binding signal (z-score): 0.32
[30]
  glycan array binding signal (z-score): 0.149
[31]
  glycan array binding signal (z-score): 0.08
[32]
  glycan array binding signal (z-score): -0.062
[33]
  glycan array binding signal (z-score): -0.613
[34]
  glycan array binding signal (z-score): -0.213
